Data from PubChem BioAssay.
Calls of active or inactive are those of the source.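 Rule for the calls, unless noted: active = inhibition at or above 50% at 10 µM; inactive = inhibition below 50%.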

What was measured:
[1] = inhibitors of TNFa-induced NFkB p65 translocation, primary screen, imaging, HUVEC, MLSMR starter and 10KST1 sets (AID 438;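 active = inhibition above 20% together with a positive visual image hit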;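 note: compound added about 3h40 before a 20 min TNFalpha stimulation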;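 for inhibition: signal is the nuclear over cytoplasmic p65 intensity ratio per well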); details: HUVEC TNFa-induced p65 nuclear translocation; cell count: measured here: nuclei count (cytotoxicity indicator), at 2.08 µM; inhibition: at 2 µM, stronger effect = higher value, 0% TNFa-plus-vehicle, 100% no-TNFa wells
[2] = reduction of polyQ htt aggregates in cells – imaging, exon1htt(103Q)mCFP cells, high-content imaging, primary screen (AID 483;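 active = visual image review flags a hit and inhibition of aggregation exceeds 20%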;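 note: compound exposure lasted 3 days before fixation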;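 for nuclei count: percent of the per-plate median nuclei count of sample wells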); details: exon1htt(103Q)mCFP cell line, aggregate imaging, at 2 µM; inhibition of aggregation: stronger effect = higher value; nuclei count: measured here: cell count, toxicity
[3] = endothelial E-selectin expression blockers – imaging, HUVEC, immunofluorescence, MLSMR starter and 10KST1 sets, primary screen (AID 487;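 active = visually confirmed hit in the image check and inhibition above 20%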;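 for inhibition: signal is fraction of cell area covered by stained E-selectin grains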;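 for nuclei count: 100% = median nuclei count of all wells on the same plate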); details: HUVEC TNFalpha-induced E-selectin immunofluorescence imaging, at 2 µM; inhibition: stronger effect = higher value; nuclei count: measured here: cell number, toxicity
[4] = biological target: Voltage-gated potassium channel subunit beta-2 (Rattus norvegicus) (UniProt P62483); assay: inhibitors of rat Kvbeta2 reductase activity – biochemical, NADPH fluorescence, primary screen (AID 622;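 active = fluorescence slope higher than the sample average by over 3 SD, cut at about -0.22 in these data, passing the limit was not always enough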;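 note: slope of raw intensity against log time taken from 70 to 1610 s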); details: recombinant KvBeta, 4-cyanobenzaldehyde reduction, at 10 µM, stronger effect = higher value
Chain of Voltage-gated potassium channel subunit beta-2 (Rattus norvegicus) (P62483 whole entry, looked up): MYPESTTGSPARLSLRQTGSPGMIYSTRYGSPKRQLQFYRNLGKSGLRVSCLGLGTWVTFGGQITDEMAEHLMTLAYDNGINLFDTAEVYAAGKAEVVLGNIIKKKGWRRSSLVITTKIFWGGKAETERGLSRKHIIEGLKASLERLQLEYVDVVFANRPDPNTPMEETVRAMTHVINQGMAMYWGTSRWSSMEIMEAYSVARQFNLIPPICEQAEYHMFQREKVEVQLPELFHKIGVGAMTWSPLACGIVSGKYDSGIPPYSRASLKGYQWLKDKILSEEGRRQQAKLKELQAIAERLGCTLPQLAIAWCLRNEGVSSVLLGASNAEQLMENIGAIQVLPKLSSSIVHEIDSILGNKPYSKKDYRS

[5] = biological target: Voltage-gated potassium channel subunit beta-2 (Rattus norvegicus) (UniProt P62483); assay: enhancers of rat Kvbeta2 NADPH turnover – biochemical, NADPH fluorescence, primary screen (AID 623;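 active = NADPH fluorescence slope more negative than the mean of all samples by about 3 SD, 99.7% confidence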;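 note: fluorescence intensity change per second fitted from 20 to 320 s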); details: Recombinant KvBeta, NADPH fluorescence decrease slope, 10 min; at 10 µM; stronger effect = lower value
[6] = biological target: Alpha-2C adrenergic receptor (Homo sapiens) (UniProt P18825); assay: compounds altering alpha2C-coupled GIRK flux – cell-based, HEK293 alpha2C/GIRK1/2, thallium flux, primary screen (AID 624;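 active = fluorescence slope after compound addition differing from the mean of all screened samples at 99.7% confidence, in either direction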;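 note: slope of fluorescence ratio to pre-addition baseline per second over 15 to 24 s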); details: thallium flux BTC fluorescence, at 10 µM, actives lie on both sides
Chain of Alpha-2C adrenergic receptor (Homo sapiens) (P18825 whole entry, looked up): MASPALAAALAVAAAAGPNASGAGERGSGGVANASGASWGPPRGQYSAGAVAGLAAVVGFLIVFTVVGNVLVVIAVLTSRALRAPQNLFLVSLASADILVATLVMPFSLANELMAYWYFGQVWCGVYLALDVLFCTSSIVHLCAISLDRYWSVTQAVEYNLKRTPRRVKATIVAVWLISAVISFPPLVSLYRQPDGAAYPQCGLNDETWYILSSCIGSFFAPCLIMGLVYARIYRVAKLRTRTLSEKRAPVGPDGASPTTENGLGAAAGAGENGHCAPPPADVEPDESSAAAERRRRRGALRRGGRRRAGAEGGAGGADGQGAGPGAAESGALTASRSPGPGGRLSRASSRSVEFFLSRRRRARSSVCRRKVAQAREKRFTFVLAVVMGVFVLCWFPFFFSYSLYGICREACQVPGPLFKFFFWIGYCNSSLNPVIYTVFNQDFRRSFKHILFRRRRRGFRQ

[7] = blockers of RIG-like receptor reporter activation – cell-based, Sendai virus stimulus, luciferase, 10K MLSCN set, TLR/RLR signaling modifier project, primary screen (AID 602276); details: HEK293 RL24 IRF3 luciferase reporter, at 10 µM, stronger effect = higher value;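 note: firefly luciferase from ISG56 promoter only with Renilla not read in this screen; 0% = Sendai virus plus DMSO and 100% = medium plus DMSO without virus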
[8] = TLR3 IRF3 reporter activation blockers – cell-based, poly I:C stimulus, luciferase, 10K MLSCN set, primary screen (AID 602277;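 active = inhibition of the reporter signal at or above 50%; inactive = inhibition below 50%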); details: HEK293-TLR3 RL24 IRF3 luciferase reporter, at 10 µM, stronger effect = higher value

| Compound | cell count [1] | inhibition [1] | inhibition of aggregation [2] | nuclei count [2] | inhibition [3] | nuclei count [3] | fluorescence slope [4] | NADPH fluorescence slope [5] | slope [6] | inhibition [7] | inhibition [8] |
| --- | --- | --- | --- | --- | --- | --- | --- | --- | --- | --- | --- |
| Cn1c(=O)[nH]c(=O)c2c1nc(N1CCNCC1)n2CCOc1ccccc1 | 321 | -3.8% (inactive) | 2.5% (inactive) | 104% | -91.3% (inactive) | 124% | -0.513 (inactive) | 4.4e-05 (inactive) | 0.00611 (inactive) | -11.6% (inactive) | 1.53% (inactive) |
| OC1(c2cccc(C(F)(F)F)c2)CCN(c2ccc(-c3ccccc3)nn2)CC1 | 853 | 4.3% (inactive) | -13.4% (inactive) | 96.8% | -25.2% (inactive) | 106% | -0.456 (inactive) | -4.5e-05 (inactive) | 0.00688 (inactive) | -40.7% (inactive) | -99% (inactive) |
| CCOc1ccccc1NC(=O)CN(C)S(=O)(=O)c1cccc2nsnc12 | 671 | -16.4% (inactive) | -5.6% (inactive) | 96.9% | -141% (inactive) | 119% | -0.329 (inactive) | -4.9e-05 (inactive) | 0.00417 (inactive) | 15.8% (inactive) | 15.6% (inactive) |
| CCCNS(=O)(=O)c1ccc(C(=O)NCC2CCCO2)cc1 (stereo not drawn) | 482 | 2.6% (inactive) | -16.7% (inactive) | 114% | -95.5% (inactive) | 114% | -0.529 (inactive) | -4.9e-05 (inactive) | 0.00794 (inactive) | 10.8% (inactive) | 20.7% (inactive) |
| COc1ccccc1C(=O)n1nc(-c2ccc(Cl)cc2)nc1N | 330 | -1.2% (inactive) | -3.1% (inactive) | 104% | -17.2% (inactive) | 113% | -0.426 (inactive) | 1.8e-05 (inactive) | 0.00385 (inactive) | 2.38% (inactive) | 9.48% (inactive) |
| COc1ccc2nc3oc(C(=O)NC4CCN(Cc5ccccc5)CC4)cc3cc2c1 | 237 | -1.3% (inactive) | -19% (inactive) | 107% | -9.9% (inactive) | 110% | -0.122 (active) | -8.2e-06 (inactive) | 0.00404 (inactive) | -32.2% (inactive) | -53.8% (inactive) |
| S=c1[nH]nc(-c2cccc(Br)c2)o1 | 242 | 12.7% (inactive) | 15.6% (inactive) | 110% | -57.8% (inactive) | 120% | -0.361 (inactive) | 1.9e-05 (inactive) | 0.0039 (inactive) | 4.14% (inactive) | 8.86% (inactive) |
| CCCCNC(=O)c1nnn(-c2ccccc2)c1N | 311 | 3.9% (inactive) | 8% (inactive) | 110% | -11.4% (inactive) | 120% | -0.568 (inactive) | 2.4e-05 (inactive) | 0.00585 (inactive) | -55.7% (inactive) | -166% (inactive) |
| O=C(c1csc2ccccc12)n1cccn1 | 327 | 5.6% (inactive) | 6% (inactive) | 99.2% | 4.5% (inactive) | 105% | -0.502 (inactive) | -3.1e-05 (inactive) | 0.00494 (inactive) | 19% (inactive) | 21.3% (inactive) |
| COc1ccc(C2C(C(=O)Nc3cccnc3)=C(C)Nc3nc(-c4cccs4)nn32)cc1OC (stereo not drawn) | 543 | 5.1% (inactive) | 2.5% (inactive) | 84.7% | 3.4% (inactive) | 104% | -0.593 (inactive) | -4.3e-05 (inactive) | 0.0064 (inactive) | 7.94% (inactive) | 31.3% (inactive) |
| COc1ccc(N2CC(C(=O)Nc3ccc(F)cc3F)CC2=O)cc1 (stereo not drawn) | 281 | -3.5% (inactive) | -30.8% (inactive) | 111% | 12% (inactive) | 104% | -0.514 (inactive) | -1.3e-05 (inactive) | 0.00428 (inactive) | 14.4% (inactive) | 20.8% (inactive) |
| Cn1nc(CC(=O)Nc2ccc(N3CCN(C(=O)OC(C)(C)C)CC3)cc2)c2ccccc2c1=O | 639 | -32.6% (inactive) | -11.8% (inactive) | 91.2% | -34.7% (inactive) | 99% | -0.493 (inactive) | 8.9e-05 (inactive) | 0.00619 (inactive) | -10.5% (inactive) | -50.4% (inactive) |
| COc1ccc(N2CCN(Cc3nc4ccccc4c(=O)[nH]3)CC2)cc1 | 683 | -4.7% (inactive) | -13.4% (inactive) | 119% | -72.3% (inactive) | 112% | -0.607 (inactive) | -3.1e-07 (inactive) | 0.00376 (inactive) | 10.6% (inactive) | -9.48% (inactive) |
| CCCCCc1c(C)nc(Nc2nc(C)c3cc(OC)ccc3n2)[nH]c1=O | 411 | 5% (inactive) | 7.6% (inactive) | 84.7% | 9.5% (inactive) | 98% | -0.598 (inactive) | 1.7e-05 (inactive) | 0.00896 (inactive) | 12.6% (inactive) | -6.69% (inactive) |
| O=C(CCN1C(=O)COc2ccccc21)N1CCN(c2ccccn2)CC1 | 690 | -8.6% (inactive) | -0.4% (inactive) | 101% | -176% (inactive) | 132% | -0.591 (inactive) | 5.1e-07 (inactive) | 0.00618 (inactive) | 10.4% (inactive) | 14.6% (inactive) |
| CCOc1ccccc1C1C(C(=O)Nc2ccc(OC)cc2)=C(C)Nc2nc(CCCO)nn21 (stereo not drawn) | 659 | -0.3% (inactive) | -30.8% (inactive) | 116% | -35.4% (inactive) | 118% | -0.443 (inactive) | -2.8e-05 (inactive) | 0.00548 (inactive) | -0.537% (inactive) | 17.2% (inactive) |
| C=CCc1c(C)nc(SC)nc1Nc1ccc(C(=O)O)cc1 | 497 | 7.2% (inactive) | 7.3% (inactive) | 106% | -41.5% (inactive) | 118% | -0.488 (inactive) | -3.9e-05 (inactive) | 0.00683 (inactive) | 4.8% (inactive) | 21.7% (inactive) |
| CCCCOc1ccccc1C1C(C(N)=O)=C(C)Nc2nnnn21 (stereo not drawn) | 279 | -4.7% (inactive) | 0.7% (inactive) | 88.7% | -56% (inactive) | 97.9% | -0.459 (inactive) | 2.7e-05 (inactive) | 0.0066 (inactive) | 17.4% (inactive) | 27.7% (inactive) |
| CCn1c(=O)c(=O)[nH]c2cc(C(=O)N3CCN(c4ccccc4F)CC3)ccc21 | 688 | -6.1% (inactive) | -40.8% (inactive) | 81.5% | -16.5% (inactive) | 110% | -0.594 (inactive) | -3e-05 (inactive) | 0.0083 (inactive) | 5.11% (inactive) | 6.91% (inactive) |
| COc1ccc(S(=O)(=O)N2CCC(C(=O)c3ccc4c(c3)OCCO4)CC2)cc1 | 298 | -0.7% (inactive) | 14.2% (inactive) | 157% | -51.9% (inactive) | 119% | -0.461 (inactive) | -8e-05 (inactive) | 0.00739 (inactive) | -3.88% (inactive) | 12.1% (inactive) |
| O=C(Nc1ccccc1C(F)(F)F)c1cc(S(=O)(=O)N2CCOCC2)ccc1F | 415 | 2.8% (inactive) | 12.8% (inactive) | 62.3% | -247% (inactive) | 107% | -0.619 (inactive) | 2.6e-06 (inactive) | 0.00704 (inactive) | 8.22% (inactive) | 21.8% (inactive) |
| COc1ccc(Cn2nnnc2CN2CCOCC2)cc1 | 476 | 2.5% (inactive) | -2.3% (inactive) | 108% | 1% (inactive) | 97.7% | -0.441 (inactive) | 1.6e-05 (inactive) | 0.00479 (inactive) | 16.9% (inactive) | 15.2% (inactive) |
| CCOCCCNC(=O)C1CC(=O)N(C2CCCC2)C1 (stereo not drawn) | 536 | -6.8% (inactive) | 1.5% (inactive) | 103% | 11.6% (inactive) | 118% | -0.495 (inactive) | -1.6e-05 (inactive) | 0.00627 (inactive) | 15.9% (inactive) | 18.9% (inactive) |
| CCCCCCC(C)n1[nH]c(=O)c2c(C)cc(=O)[nH]c21 (stereo not drawn) | 675 | 8.2% (inactive) | -12.3% (inactive) | 105% | -6.2% (inactive) | 91.9% | -0.61 (inactive) | -1.7e-05 (inactive) | 0.00325 (inactive) | 3.89% (inactive) | -2.25% (inactive) |
| CC1(C)CC(=O)c2cnc(NC(=O)Cc3ccc(Cl)cc3)nc2C1 | 382 | -0.3% (inactive) | -0.3% (inactive) | 97.2% | -20.1% (inactive) | 115% | -0.485 (inactive) | -4.8e-05 (inactive) | 0.00659 (inactive) | -25% (inactive) | 18.3% (inactive) |
| CCOC(=O)N1CCC(c2cc(=O)n3[nH]c(C)c(-c4ccc(F)cc4)c3n2)CC1 | 743 | -13.4% (inactive) | -25.8% (inactive) | 120% | -82.2% (inactive) | 119% | -0.589 (inactive) | 1.5e-07 (inactive) | 0.00863 (inactive) | 11.5% (inactive) | 31% (inactive) |
| N#Cc1cc2c(nc1SCC(=O)N1CCCCC1)CCCC2 | 220 | 5.5% (inactive) | 0.1% (inactive) | 90.1% | -46% (inactive) | 98.7% | -0.473 (inactive) | 4.2e-05 (inactive) | 0.00388 (inactive) | -26.1% (inactive) | -20.2% (inactive) |
| CC(=O)N(C(C)=O)c1cccc2c(N(C(C)=O)C(C)=O)cccc12 | 450 | -10.7% (inactive) | 26.2% (inactive) | 44.9% | -28.6% (inactive) | 87.9% | -0.431 (inactive) | -5.3e-05 (inactive) | 0.00429 (inactive) | 12.7% (inactive) | 31.6% (inactive) |
